Screens as filed in PubChem BioAssay.
A selection: hits, their analogues and other compounds. The true share with any hit is near 3%.
IP6K1 inhibitor: Primary qHTS assay for small molecule inhibitors of Inositol hexaphosphate kinase 1 (IP6K1); activity change, % (series mostly up to about 58 µM); 0.81% of 140,000 active; Inositol hexakisphosphate kinase 1 (Homo sapiens), Q92551; IP6K1 kinase, ADP-Glo luminescence, 2 h; stronger effect = lower value; AID 1645851, 2021; in the data active = activity change below about -25%; also: % is scaled to controls: 0 for no effect and ±100 for the full control effect
Target sequence (Q92551 whole entry, looked up): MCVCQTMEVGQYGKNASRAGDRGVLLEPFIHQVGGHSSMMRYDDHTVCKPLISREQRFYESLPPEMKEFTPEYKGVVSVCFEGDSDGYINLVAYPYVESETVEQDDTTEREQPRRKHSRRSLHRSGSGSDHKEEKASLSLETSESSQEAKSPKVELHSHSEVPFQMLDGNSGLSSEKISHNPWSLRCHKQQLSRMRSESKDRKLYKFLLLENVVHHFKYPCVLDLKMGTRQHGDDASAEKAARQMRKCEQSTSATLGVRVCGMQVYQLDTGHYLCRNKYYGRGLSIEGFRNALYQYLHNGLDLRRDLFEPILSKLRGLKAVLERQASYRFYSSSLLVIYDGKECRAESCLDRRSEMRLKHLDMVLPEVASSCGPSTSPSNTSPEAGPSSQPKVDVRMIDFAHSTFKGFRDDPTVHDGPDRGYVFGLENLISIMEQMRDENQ
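ADP-Glo luminescence measures ADP made by human IP6K1 during a 2 h RT reaction with ATP/IP6 (mix at 1.3 mM/130 uM); top library doses 57.5 and 19.1 uM final.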
HEK293 viab: GF-AFC viability counterscreen for inhibitors of alpha-synuclein gene (SNCA) expression. 0.12% of 150,000 active. Potency, µM (titrated, usually from 57.1 µM), without a hit: at the top dose activity change, negative = cytotoxicity, actives largely listed as cytotoxic. HEK-293-SNCA-luc viability, GF-AFC fluorescence, 24 h. AID 1671193, 2021;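 also: potency is read from the fitted curve at half-maximal effect; 0% = DMSO-treated cells and -100% = medium-only wells without cells; nearly all actives have a fitted effect of over 30% in size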
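HEK-293-SNCA-luc cells (1500/well) plated 24 h, then exposed 24 h to a dilution series; GF-AFC added 30 min at 37C, fluorescence 405/540 nm; normalised to medium-only and DMSO wells, Hill fit.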
KDM5B inh: Primary screen for KDM5B Histone Demethylases FDH-coupled qHTS; KDM5B demethylase, FDH-coupled NADH fluorescence (FDH is formaldehyde dehydrogenase); Potency, µM (series often up to 57.7 µM), actives largely listed as inhibitors; 2.6% of 220,000 active; AID 1347165, 2019; also: potency is read from the fitted curve at half-maximal effect; 0% is about no effect; nearly all actives have a fitted effect of over 70% in size
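Here, H3K4me3 peptide (12.5 µM in substrate mix) is demethylated by KDM5BΔAP, 200 nM final, after 10 min compound exposure. Formaldehyde product is coupled through FDH (0.25 U/mL in mix) to NADH fluorescence; 30-min ΔRFU feeds dose-response curves.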
SNCA expr inhib: Primary qHTS assay for inhibitors of alpha-synuclein gene (SNCA) expression; HEK-293 SNCA-luciferase knock-in, luminescence, 24 h; Potency, µM (highest dose often 57.2 µM), for the others: top-dose activity change, negative = inhibition, usual class: inhibitors; 0.17% of 140,000 active; AID 1671194, 2021;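 also: potency is read from the fitted curve at half-maximal effect; plate controls were DMSO cells for no effect and cell-free wells for full effect; nearly all actives have a fitted effect of over 45% in size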
An asterisk follows results filed as active; ! = not confirmed by another sample; [ ] = remark or other dose. Unless noted, calls follow the shape of the dose curve; as a rule, active = well fitted curve in the direction sought with a large enough effect; inconclusive = small, poorly fitted or top-dose-only effect, or another doubt; inactive = no such curve, though single readings can be large; an effect the other way counts as inactive or inconclusive.

Screening O=C(NCc1ccc(F)cc1)c1nc(-c2ccsc2)c2ccccn12 returned IP6K1 inhibitor 2, HEK293 viab 1%, KDM5B inh 25µM* and SNCA expr inhib 23%.
COCC(=O)NC1CCN(c2nccc(Nc3ccccc3Cl)n2)CC1 was read as IP6K1 inhibitor -8, HEK293 viab 11% and SNCA expr inhib inconclusive.
Screening COc1ccc(-c2cn3cc(C(=O)N4CCOCC4)nc3s2)cc1 returned IP6K1 inhibitor 9, HEK293 viab -8%[87.6 µM] and SNCA expr inhib -87%[87.6 µM].
Screening CN1CCC(CNC(=O)c2cc(-c3ccc(F)cc3)cc3ncn(C)c23)CC1=O (stereo unspecified) returned IP6K1 inhibitor -1, HEK293 viab 8%[87.6 µM], KDM5B inh 32µM* and SNCA expr inhib -3%[87.6 µM].
COCCNC(=O)c1c(C)noc1-c1cc(OC)c(OC)c(OC)c1 was read as IP6K1 inhibitor 5, HEK293 viab 1%, KDM5B inh 28µM* and SNCA expr inhib 23%.
`Cc1noc([C@@H]2CN(C(=O)c3cccc4[nH]ccc34)C[C@H]2CO)n1` gave IP6K1 inhibitor 1, HEK293 viab 1%, KDM5B inh 28µM* and SNCA expr inhib 23%.
For Cc1nn(-c2ccccc2)c2c1C(C1CC1)N(C1CN(C(=O)c3ccc4c(c3)OCO4)C1)C2=O (stereo unspecified) the results were IP6K1 inhibitor 24.
`Cc1ccc(NC(=O)CCNc2c(C)nc3cnccn23)c(F)c1` gave IP6K1 inhibitor 15, HEK293 viab 13%, KDM5B inh 25µM* and SNCA expr inhib -12%.
`CN(C)c1ccc(-c2nc(C3CCOC3)no2)cc1` (stereo unspecified) gave IP6K1 inhibitor -2, HEK293 viab -4%, KDM5B inh inactive and SNCA expr inhib -14%.
Screening CCC(CC)CN1CC2(CCN(C(=O)c3cn4cccnc4n3)CC2)OC1=O returned IP6K1 inhibitor 11, HEK293 viab 5%, KDM5B inh 32µM* and SNCA expr inhib -13%.
COCCNc1ncc(-c2cccc(O)c2)c2c1OCC2 was read as IP6K1 inhibitor -7, HEK293 viab -16%[87.6 µM], KDM5B inh inconclusive and SNCA expr inhib 33%[87.6 µM].
Screening COc1ccc(-c2cn(C)c(=O)n3cc(COc4ccnn4C)nc23)cc1OC returned IP6K1 inhibitor -7, HEK293 viab -2%[87.6 µM], KDM5B inh 35µM* and SNCA expr inhib 46%[87.6 µM].
For Cc1cc2cc(-c3c(C)noc3C)nc(NCc3cccc(F)c3)c2o1 the results were IP6K1 inhibitor 6, HEK293 viab -14%[87.6 µM], KDM5B inh inactive and SNCA expr inhib inconclusive.
Screening COc1cccc(-c2cc(C(=O)N(C)C)c3cnn(C)c3n2)c1 returned IP6K1 inhibitor 1.
For Cc1cccc(-c2cccc(CN3CCC(NC(=O)Cc4cccc(Cl)c4)CC3)c2)c1 the results were IP6K1 inhibitor -10, HEK293 viab inconclusive and SNCA expr inhib inconclusive.
For Cc1ccccc1C(=O)NC1CCN(c2ccnc3ccnn23)C1 (stereo unspecified) the results were IP6K1 inhibitor 7, HEK293 viab 10%[87.6 µM] and SNCA expr inhib -28%[87.6 µM].
For N#Cc1cc(-n2ccnc2-c2cc3n(n2)CCCNC3)ccc1N1CCCC1 the results were IP6K1 inhibitor 52, HEK293 viab 5%, KDM5B inh 28µM* and SNCA expr inhib 3%.
`CC(NC(=O)c1ccc2c(c1)OCO2)C(=O)N1CCN(c2ccccn2)CC1` (stereo unspecified) gave IP6K1 inhibitor 17, HEK293 viab -6%, KDM5B inh 32µM* and SNCA expr inhib 15%.
COc1ccccc1-c1nnc([C@H]2CCN(Cc3ncc[nH]3)C2)o1 was read as IP6K1 inhibitor 21, HEK293 viab -2%[87.6 µM], KDM5B inh 40µM* and SNCA expr inhib 1%[87.6 µM].
Cc1ccc(Nc2ccnc(N3CCC(NC(=O)c4ccc(Cl)nc4)CC3)n2)cc1 was read as IP6K1 inhibitor -11, HEK293 viab -9% and SNCA expr inhib 6%.
Screening Cc1[nH]nc2ccc(-c3cncc(OC[C@@H](N)Cc4ccccc4)c3)cc12 returned IP6K1 inhibitor -6, HEK293 viab 9.5µM*! and SNCA expr inhib 0.17µM*.
Screening CS(=O)(=O)c1ccc(CN2CCC[C@H]2c2nc(-c3ccnc(N4CCOCC4)c3)no2)cc1 returned IP6K1 inhibitor 6, HEK293 viab -9%, KDM5B inh 25µM* and SNCA expr inhib 25%.
COc1ccc(OC)c(CN2CCNc3cnc(Nc4cccnc4)cc3C2)c1 was read as IP6K1 inhibitor 13, HEK293 viab 6%[87.6 µM], KDM5B inh 25µM* and SNCA expr inhib -26%[87.6 µM].
`Cc1ccc(NC(=O)N2Cc3[nH]cnc3C[C@H]2c2nc(-c3ccc4ccccc4c3)no2)cc1` gave IP6K1 inhibitor 18, HEK293 viab -28%, KDM5B inh 22µM* and SNCA expr inhib 101%.
`O=C1Nc2ccc(-c3ccc4c(c3)OCO4)cc2C(=O)N2C[C@@H](NS(=O)(=O)c3ccc(F)cc3)C[C@@H]12` gave IP6K1 inhibitor -13, HEK293 viab -4%, KDM5B inh 32µM* and SNCA expr inhib 11%.
CN(C)C(=O)c1ccc(-c2ccc(N3CCCCCC3)nc2)cc1 was read as IP6K1 inhibitor 1, HEK293 viab -23%, KDM5B inh 28µM* and SNCA expr inhib 25%.
`Cc1nc(CC(=O)N2CC[C@@H](NC(=O)c3cnccn3)[C@H](O)C2)cs1` gave IP6K1 inhibitor -4, HEK293 viab 2%, KDM5B inh inactive and SNCA expr inhib 2%.
`O=C(Cc1c[nH]c2ncc(-c3cccc(O)c3)cc12)N1CCOCC1` gave IP6K1 inhibitor -17, HEK293 viab -20%[87.6 µM], KDM5B inh inconclusive and SNCA expr inhib inconclusive.
Screening COCCNc1nc2c(S(=O)(=O)c3cc(C)ccc3C)nnn2c2ccccc12 returned IP6K1 inhibitor 9, HEK293 viab -3%, KDM5B inh 79µM* and SNCA expr inhib -2%.
COc1ccccc1Nc1ccnc(N2CCC(C(=O)NCC3CC3)CC2)n1 was read as IP6K1 inhibitor 15, HEK293 viab 5% and SNCA expr inhib 29%.
Screening O=C(NCc1cccc(Cl)c1)C1CCN(C(=O)c2ccc(-c3cncnc3)cc2)CC1 returned IP6K1 inhibitor 13.
Screening O=C(NCc1cccs1)c1nc(-c2ccccc2)c2ccccn12 returned IP6K1 inhibitor 12, HEK293 viab -7%[87.6 µM], KDM5B inh 11µM* and SNCA expr inhib inconclusive.
Screening COc1ccc(CCNC(=O)c2c(C)noc2-c2ccccc2OC)cc1OC returned IP6K1 inhibitor -10, HEK293 viab 8%, KDM5B inh inactive and SNCA expr inhib 6%.
